Test results published in PubChem BioAssay AID504423 (Broad Institute, 2011).
Where “and” joins values, the source holds several entries; their conditions need not be identical. Equal entries are not always repeated. In all, about 340,000 compounds went through this assay and about 260 (0.076%) were called active.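 Rule for the calls: active = highest replicate inhibition at or above 60% at 9 µM, even if other replicates fall short; inactive = all replicates below 60% inhibition.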 Many of the other results were omitted from the sample, so actives are more common in it than they were.

tested on: Kaposi's sarcoma herpesvirus LANA C-terminal domain (residues 932-1162) DNA binding; assay: blockers of LANA C-terminal domain DNA interaction – biochemical, fluorescence polarization, FAM-LBS DNA, MBP-C-LANA, single point, primary screen (AID 504423); conditions: at 9 µM, stronger effect = higher value;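 note: 0% = neutral control wells and 100% = 4 µM acridine orange control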

SMILES | inhibition
O=C(NCc1ccncc1)c1cccc(NS(=O)(=O)c2ccc(F)c(F)c2)c1 | -0.916% (inactive)
O=C(CNCc1ccc(Cl)cc1)Nc1cccc(C(=O)O)c1 | 0.621% (inactive)
COC(=O)c1ccc([C@@H](O)[C@H](C)C(=O)CC(=O)OC(C)(C)C)cc1 | 2.15% (inactive)
COc1ccccc1-c1c(C#N)c(N)nc2c1CCC2 | 1.17% (inactive)
CC(=O)Nc1ccc(SCC(=O)Nc2ccccc2Oc2ccccc2)cc1 | 1.36% (inactive)
CCOC(=O)C1CCN(C(=O)Cn2nc(C)c3c(C)n(-c4ccccc4)nc3c2=O)CC1 | -0.173% (inactive)
S=C(Nc1cccc(Br)c1)N1CCn2cccc2C1c1cccnc1 (stereo not drawn) | 0.461% (inactive)
COC(=O)Cn1c(=NC(=O)CSCC(=O)Nc2cc(C)on2)sc2ccccc21 | 1.43% (inactive)
Cc1ccccc1OCC(=O)NNC(=O)c1cc(S(=O)(=O)N(C)C)ccc1N1CCCC1 | -0.594% (inactive)
CC(C)CCNC(=O)CC1C(=O)N(Cc2ccccc2)C(C)c2nc3ccccc3n21 (stereo not drawn) | 0.0911% (inactive)
O=c1ccc2c(-c3ccccc3S(=O)(=O)O)c3ccc(O)c(O)c3oc-2c1O | 101% (active)
COc1ccc(NC(=O)C(CC(C)C)NS(=O)(=O)c2ccc3c(c2)CCN3C(C)=O)cc1OC (stereo not drawn) | 1.56% (inactive)
O=C1OC(Cc2ccccc2)C(c2ccccc2)C1=O (stereo not drawn) | 0.23% (inactive)
CCN(CC(=O)Nc1ccc(OC)cc1)C(=O)c1ccc(Cl)c(S(=O)(=O)N2CCCC2)c1 | 3.81% (inactive)
COc1cccc2c1CCC(NC(C)=O)C2=O (stereo not drawn) | -1.29% (inactive)
COc1cccc(-c2nc3n(n2)C(c2ccccc2Cl)C(C(N)=O)=C(C)N3)c1 (stereo not drawn) | -1.68% (inactive)
S=c1[nH]ccn1-c1ccc(Cl)cc1 | -5.31% (inactive)
Cc1nc2ccc(NC(=O)N3CCC(c4ccccc4)C3)cc2nc1C (stereo not drawn) | -3.95% (inactive)
CCN(CC(=O)NC1CCS(=O)(=O)C1)S(=O)(=O)c1ccccc1 (stereo not drawn) | -1.52% (inactive)
COc1ccc(-c2c(C)nn3c(N4CCC(C(=O)N5CCCCC5)CC4)cc(C)nc23)cc1OC | -1.26% (inactive)
COc1ccc(/C=N/NC(=O)Cn2cc(C(F)(F)F)ccc2=O)cc1 | 0.0809% (inactive)
CC(=O)Oc1cc2c(C(=O)NCCN3CCOCC3)c(C)oc2c2ccccc12 | -0.716% (inactive)

SMILES | inhibition
O=C(C[n+]1cc(Br)cc2ccccc21)c1ccc(F)cc1 | 4% (inactive)
CCN(CC(=O)NC(C)C)C(=O)CCNC(=O)c1ccc(Cl)cc1 | -0.0284% (inactive)
COc1cccc(COC(=O)C2CCN(S(=O)(=O)c3ccc(Cl)cc3)CC2)c1OC | 0.51% (inactive)
O=C(Nc1c(Br)cc2c(c1Br)Cc1ccccc1-2)C(F)(F)F | -0.671% (inactive)
CCCCN(CCCC)CCCNC(=O)CN1C(=O)COc2ccc(S(=O)(=O)N3CCC(C)CC3)cc21 | 0.15% (inactive)
CO/N=C(\C(=O)N[C@@H]1C(=O)N2C(C(=O)O)=C(COC(C)=O)CS[C@H]12)c1csc(N)n1 (stereo in doubt) | 8.29% (inactive) and 6.28% (inactive) and 10.6% (inactive)
O=C(CN(c1ccc2c(c1)OCCO2)S(=O)(=O)c1ccccc1)Nc1ccc2c(c1)OCO2 | -0.247% (inactive)
CC(C)(C)NC(=O)CN1CCC(NC(=O)C23CC4CC(CC(C4)C2)C3)CC1 | 0.793% (inactive)
CCC(Sc1nncn1C)C(=O)Nc1nnc(-c2ccc(Cl)cc2)s1 (stereo not drawn) | -3.46% (inactive)
CCCn1c(N)c(C(=O)CSc2nnc3n2CCCCC3)c(=O)[nH]c1=O | -2.38% (inactive)
COC(=O)[C@@H](NC(=O)NCc1cccc(OC)c1)C(C)C | 1.36% (inactive)
COc1ccc([C@@H]2[C@@H]3C(=O)N(C(C)(C)C)C(=O)[C@@H]3[C@]3(Cc4ccccc4)C(=O)N(c4cccc(Br)c4)C(=O)N23)cc1 | 0.113% (inactive)
COCCCN(C(=O)Cn1ncc2c(=O)oc3ccc(C)cc3c21)C(C)c1ccncc1 (stereo not drawn) | 1.23% (inactive)
Cc1cc(C#N)c(SCC(N)=O)nc1-c1ccc(F)cc1 | -0.398% (inactive)
CC(=O)c1nnn(-c2ccc(Cl)cc2C#N)c1C | -3.28% (inactive)
c1ccc(CNc2ncnc3[nH]ncc23)cc1 | -0.81% (inactive)
CS(=O)(=O)c1ccc2nnn(OCC(=O)Nc3cccc(C#N)c3)c2c1 | 0.484% (inactive)
O=C(c1ccc(F)cc1)C1CCN(Cc2cn[nH]c2-c2ccccc2)CC1 | 1.59% (inactive)
COc1cc(OC)cc(-c2c(-c3cccs3)c3cc(-c4ccc(OC)nc4)ccc3n2C)c1 | -0.213% (inactive)
COC(=O)C[n+]1cccc2ccccc21 | 70.1% (active)
O=C(Cn1c[n+](CC(=O)c2ccc([N+](=O)[O-])cc2)cn1)c1ccc([N+](=O)[O-])cc1 | -0.902% (inactive) and -2.71% (inactive)
COCCCNC(=O)C1CC(=O)N(c2ccc(C)cc2)C1 (stereo not drawn) | 0.062% (inactive)

SMILES | inhibition
CC(C)n1c(NCc2c[nH]c3ccccc23)nc2ccccc21 | -1.36% (inactive)
CCCCC(CC(C)O)c1n[nH]c(=S)n1-c1ccccc1 (stereo not drawn) | 0.671% (inactive)
COc1ccc(Cc2nnc(SCC(=O)c3cccc([N+](=O)[O-])c3)n2C)cc1 | 0.228% (inactive)
CC(C)c1ccc(C=NNc2ccc([N+](=O)[O-])cn2)cc1 | -4.43% (inactive)
Cc1cccc(-c2nc3c(c(SCC(=O)N4CCOCC4)n2)CCCC3)c1 | -0.478% (inactive)
CCC1OC(c2ccc([N+](=O)[O-])cc2)=Nc2ccccc21 (stereo not drawn) | 1.55% (inactive)
COc1cc(C(=O)NCc2ccc3c(c2)cc(C)n3C)cc(OC)c1OC | 1.89% (inactive)
CCC1C(=O)NCCN1C(=O)c1ccc2nc(Cc3ccc(OC)cc3)oc2c1 (stereo not drawn) | -0.899% (inactive)
Cc1cc(Br)ccc1SCC(=O)OCC(=O)NCc1ccc2c(c1)OCO2 | -1.13% (inactive)
COc1ccc(CN2CCN(Cc3ccc(OC)c(OC)c3OC)CC2)cc1 | 79% (active)
c1ccc(-n2cccc2)c(N2CCCCC2)c1 | 1.68% (inactive)
COc1cc(OC)c(NS(=O)(=O)c2cn(C)cn2)cc1Cl | 0.525% (inactive)
Cc1sc2ncn(CC(=O)NCCCC(=O)NCc3ccc(F)cc3)c(=O)c2c1C | 0.451% (inactive)
CN1C(c2ccc(F)cc2)=CS/C1=C(/C#N)c1nnc2n1-c1ccccc1SC2 | 1.32% (inactive)
COc1ccccc1N1CCN(Cc2ccc(OC)c3ccccc23)CC1 | -3.69% (inactive)
Cc1ccc(C)c(-n2ccnc2SCC(N)=O)c1 | -0.0657% (inactive)
CCCN(CC(=O)Nc1ccccc1C)C(=O)c1ccc(OCC(=O)N2CCOCC2)c(OCC)c1 | 0.13% (inactive)
O=C(Cc1ccc(S(=O)(=O)N2CCOCC2)s1)Nc1ccc(Br)c(C(F)(F)F)c1 | -0.373% (inactive)
CCC(Cc1ccccc1)NC(=O)C1CCCCC1 (stereo not drawn) | 1.4% (inactive)
O=C(Nc1cc(-c2ccccc2)nn1-c1ccccc1F)c1ccc([N+](=O)[O-])cc1 | -1.47% (inactive)
CC1(c2nnc(-c3ccncc3)o2)CC(c2cccnc2)=NO1 (stereo not drawn) | -1.07% (inactive)
C=CC1=C(C(=O)O)N2C(=O)[C@@H](NC(=O)/C(=N\OCC(=O)O)c3csc(N)n3)[C@H]2SC1 | 22.9% (inactive)

SMILES | inhibition
COc1ccccc1CNS(=O)(=O)c1cc(C(=O)NCc2ccccn2)c(Cl)cc1Cl | 2.38% (inactive)
CCN(CC)CCCC(C)n1c2nc(=O)[nH]c(=O)c-2nc2cc(Cl)ccc21 (stereo not drawn) | 167% (active)
Oc1ccc2ccc3cccc[n+]3c2c1 | 141% (active)
Fc1ccccc1Cc1ccc(Cl)nn1 | -0.587% (inactive)
CCN(CC)C(=O)[C@H]1C[C@H](CC(=O)NCC23CC4CC(CC(C4)C2)C3)C(=O)N2CCc3c([nH]c4cc(CCC(=O)N(C)C)ccc34)[C@]12C | -1.63% (inactive)
O=C(NC(=S)N1CCCCC1c1cccnc1)c1ccccc1 (stereo not drawn) | 1.24% (inactive)
CCCn1c(N)c(C(=O)CSc2nc3ccccc3c(=O)n2-c2ccc(OC)cc2)c(=O)[nH]c1=O | 0.469% (inactive)
COc1cc(/C=C(\C#N)C(=O)Nc2ccc3ccccc3c2)c([N+](=O)[O-])cc1OC | -1.48% (inactive)
O=C(Nc1ccc2sc3ccccc3c(=O)c2c1)c1ccccc1Cl | -0.526% (inactive)
O=C(CN1CCSCC1)N/N=C/c1ccc(F)cc1F | -0.674% (inactive)
Cc1ccc(N2CCN(C(=O)c3cccs3)CC2)c(C)c1 | 0.336% (inactive)
Cc1ccc(OCCNC(=O)c2cccc(S(=O)(=O)N3CCN(Cc4ccccc4)CC3)c2)cc1 | -0.305% (inactive)
COc1cc(/C=C/C(=O)O)cc(S(=O)(=O)Nc2ccccc2SC)c1OC | 2.56% (inactive)
O=C(c1ccc(=O)oc1)N1CCC(C(O)(c2ccccc2)c2ccccc2)CC1 | 1.16% (inactive)
Cc1cc2nc(SCCN3CCOCC3)[nH]c2cc1C | -0.479% (inactive)
CCC(C)(C)NC(=O)C(c1ccccn1)N(C(=O)c1csnn1)c1ccccc1 (stereo not drawn) | -0.461% (inactive)
CCCCNS(=O)(=O)c1ccc(S(=O)(=O)n2cnc3ccccc32)cc1 | 0.219% (inactive)
CCNC(=O)COc1cc(C)c(Br)c(C)c1 | 0.138% (inactive)
O=C(O)CCn1c(SCc2cc(=O)n3ccccc3n2)nc2ccsc2c1=O | 0.383% (inactive)
COC(=O)C1=C(O)/C(=C/c2ccc(OCC(=O)Nc3ccccc3)cc2)N=C1C | 0.272% (inactive)
O=C1C=C(c2cccc(Cl)c2O)C[C@@H](c2ccc(F)cc2)C1 | 0.749% (inactive)
c1ccc2c(NC3C4CC5CC(C4)CC3C5)nc(N3CCOCC3)nc2c1 (stereo not drawn) | 0.795% (inactive)
